Data: PubChem BioAssay (Tox21)
“And” between values parts separate entries of the source, which are not always exact repeats. Identical values can stand only once. Records with an inconclusive call do not appear. Entries that show only a call come without a potency. More than one record can exist for a structure, and the calls need not agree. The source made the active and inactive calls. Calls follow the shape of the dose curve; as a rule, active = well fitted cell-killing curve with a large enough effect in the repeat runs; inconclusive = weak or mixed curves, or effect the other way; inactive = flat fitted curve, though single readings scatter.

Test: qHTS RealTime-Glo MT Cell Viability Assay in HEK293 cells - 32 hour (AID 1224868); also: nearly all actives have a fitted effect of over 50% in size
Settings: RealTime-Glo luminescence; series mostly up to 76.8 µM
From the text: National Center for Advancing Translational Sciences [NCATS]
NIH Chemical Genomics Center [NCGC]
U.S. Environmental Protection Agency [EPA]
National Institutes of Environmental Health Sciences [NIEHS]
National Toxicology Program [NTP]
U.S. Food and Drug Administration [FDA]
Measure of cell viability is critical in the cell-base assay. Analysis of cell viability is necessary for the characterization of cell responses to cytotoxic drugs and environmental stress. A RealTime-Glo MT Cell Viability Assay to monitor cell viability in real time of continues cell culture during 40 hours of compound treatment was used to screen Tox21 10K library compounds in Hek293 cells. The RealTime-Glo MT Cell Viability Assay is a nonlytic, homogeneous, bioluminescent method to measure cell viability in real time using a simple, plate-based method. The assay involves adding NanoLuc luciferase and a cell-permeant prosubstrate to cells in culture. Viable cells reduce the proprietary prosubstrate to generate a substrate for NanoLuc luciferase. This substrate diffuses from cells into the surrounding culture medium, where it is rapidly used by the NanoLuc Enzyme to produce a luminescent signal. The signal correlates with the number of viable cells, making the assay well suited for cytotoxicity studies.
Tox21 Assay Protocol Summary:
The mixture of Hek293 cell suspension and reagents were dispensed at 600cells/6 ul/well in 1536-well tissue culture treated black solid bottom plates using a Multidrop dispenser. After the assay plates were incubated at a 37 C/5% CO2 incubator for 5 hours, 23 nL of compounds dissolved in DMSO, positive and negative controls was transferred to the assay plate by a pintool work station. The plates were incubated at 37 C for 40 hours. The luminescence intensity were measured at 0h, 8h, 16h, 24h, 32h and 40h time points using ViewLux plate reader during compound treatment.
Potency is read from the fitted curve at half-maximal effect.

| SMILES | Potency |
| --- | --- |
| CN(N=O)c1ccccc1 | inactive |
| C=C(C)CCl | inactive |
| COCCl | inactive |
| COC(=O)NS(=O)(=O)c1ccc(N)cc1 | inactive |
| Nc1ccc(Oc2ccc(N)cc2)cc1 | inactive |
| CN(C)CCO | inactive |
| O=[N+]([O-])c1ccccc1 | inactive |
| O=c1[nH]c2ccccc2c(=O)o1 | inactive |
| CCOP(=S)(OCC)Oc1cnc2ccccc2n1 | inactive |
| ClCc1cccnc1 | inactive |
| BrCCBr | inactive |
| CCCN(CCC)c1c([N+](=O)[O-])cc(C(F)(F)F)cc1[N+](=O)[O-] | inactive |
| ClCCBr | inactive |
| CN1C(=O)CN=C(c2ccccc2)c2cc(Cl)ccc21 | inactive |
| CCNc1nc(NC(C)C)nc(SC)n1 | inactive |
| Clc1cccc(Cl)c1Cl | inactive |
| c1cc2c3c(cccc3c1)CC2 | inactive |
| C=CCO | inactive |
| Cc1[nH]c(=O)n(C(C)(C)C)c(=O)c1Cl | inactive |
| CON(C)C(=O)Nc1ccc(Cl)c(Cl)c1 | 43.6 µM (active) |

| SMILES | Potency |
| --- | --- |
| Nc1ccccc1C(=O)O | inactive |
| Cc1ccc([N+](=O)[O-])cc1C | inactive |
| NCCc1ccc(O)cc1 | inactive |
| CC(C)(Cl)Cl | inactive |
| O=S(=O)(c1ccc(O)cc1)c1ccc(O)cc1 | inactive |
| OC(O)C(Cl)(Cl)Cl | inactive |
| CCC[CH2][Sn]([Cl])([Cl])[Cl] | inactive |
| CCC[N+](=O)[O-] | inactive |
| [O-][Cl+2]([O-])O | inactive |
| Nc1ccc(Br)cc1 | inactive |
| Clc1ccccc1Cl | inactive |
| CCCC1COC(Cn2cncn2)(c2ccc(Cl)cc2Cl)O1 (stereo not given) | 22.3 µM (active) and 24.5 µM (active) |
| CN(C)[C@@H]1C(=O)C(C(N)=O)=C(O)[C@@]2(O)C(=O)C3=C(O)c4c(O)cccc4[C@@](C)(O)[C@H]3C[C@@H]12 | inactive |
| CCN(CC)CCO | inactive |
| CC(=O)C=C(C)C | inactive |
| Cc1cc(Cl)ccc1O | inactive |
| CCCCN(CC)C(=O)SCCC | inactive and 19.5 µM (active) |
| NCC(O)c1ccc(O)cc1 (stereo not given) | inactive |
| CC(C)(C)OOC(C)(C)C | inactive |
| c1ccc2c(c1)Oc1ccccc1O2 | inactive |
